HCV NS3h FP = blocks HCV NS3 helicase binding to DNA; inhibition, % at 100 µM; hit rate 1.6% among 16,000; NS3h Cy5-dT15 DNA binding, fluorescence polarization;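 active = inhibition above the average over every tested compound plus 3 SD, cut at about 40% in these data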
Cy5 interf NS3h = counter-screen for HCV NS3 helicase inhibitors: fluorescence interference. Cy5-dT15 DNA with NS3h; actives lie on both sides; signal over control mean, under 1 quenches. fluorescence interference ratio at 100 µM. hit rate 6% among 16,000. AID 720488;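 active = compound fluorescence over control fluorescence at most 0.8, a quencher, or at least a set upper limit, an enhancer; inactive = ratio between 0.8 and the set upper limit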
* marks the source's active call; other numbers are inactive results. In the library only some 6.9% were active in any assay of this set; here they are far more common.

For Cc1ccc(C(=O)NC(NC(=S)Nc2cc(C)ccc2C)C(Cl)(Cl)Cl)cc1 (stereo not given) the results were HCV NS3h FP 3 and Cy5 interf NS3h 0.64*.
For Cc1cc([N+](=O)[O-])c(-c2ccc(C=C3C(=O)c4ccccc4C3=O)o2)cc1Cl the results were HCV NS3h FP 6 and Cy5 interf NS3h 1.
CCN(CC)C(=O)CN(c1cc(Cl)ccc1OC)S(=O)(=O)c1ccc(C)c([N+](=O)[O-])c1 was read as HCV NS3h FP 12 and Cy5 interf NS3h 1.1.
For CC(C)CN1C(=O)c2ccc(Oc3ccc([N+](=O)[O-])cc3)cc2C1=O the results were HCV NS3h FP 4 and Cy5 interf NS3h 1.
CCOC(=O)c1c(NC(=O)Cc2ccc(Cl)cc2)sc(C(=O)Nc2ccc(OC)cc2OC)c1C was read as HCV NS3h FP -8 and Cy5 interf NS3h 1.
`COc1ccc(Oc2ccc(N)cc2)cc1` gave HCV NS3h FP -12 and Cy5 interf NS3h 0.92.
Screening Cc1ccccc1NC(=O)CCc1ccccc1 returned HCV NS3h FP 7 and Cy5 interf NS3h 1.
For O=C1N=c2ccc([N+](=O)[O-])cc2=C1c1sc(=S)n(Cc2ccco2)c1O the results were HCV NS3h FP 9 and Cy5 interf NS3h 1.1.
Screening O=C(NCc1cccs1)c1cnn2c1NC(c1ccc(Br)cc1)CC2C(F)(F)F (stereo not given) returned HCV NS3h FP 19 and Cy5 interf NS3h 0.49*.
For COc1cc(/C=C2/C(=O)N(c3ccccc3)N=C2C)cc([N+](=O)[O-])c1O the results were HCV NS3h FP 4 and Cy5 interf NS3h 0.93.
Screening Cc1ccc(C(=O)Nc2ccccc2)cc1[N+](=O)[O-] returned HCV NS3h FP 10 and Cy5 interf NS3h 0.63*.
`Cc1c(NC(=O)CSc2nnc(-c3cccc(F)c3)n2-c2ccccc2)c(=O)n(-c2ccccc2)n1C` gave HCV NS3h FP 8 and Cy5 interf NS3h 1.1.
`CC(=O)c1ccc2c(c1)c1ccccc1n2C` gave HCV NS3h FP 18 and Cy5 interf NS3h 0.98.
For Cc1ccc2oc(-c3cc(NC(=O)Cc4ccccc4)ccc3O)nc2c1 the results were HCV NS3h FP -11 and Cy5 interf NS3h 1.1.
Screening CC(O)c1cccc(NC(=O)c2cc3n(n2)C(C(F)(F)F)CC(c2ccc(Cl)cc2)N3)c1 (stereo not given) returned HCV NS3h FP -3 and Cy5 interf NS3h 1.
Cc1c(NC(=O)CN(c2cccc(Cl)c2)S(=O)(=O)c2ccccc2)c(=O)n(-c2ccccc2)n1C was read as HCV NS3h FP 2 and Cy5 interf NS3h 1.
`O=C(CSc1nc2ccccc2s1)c1ccc2ccccc2c1` gave HCV NS3h FP 12 and Cy5 interf NS3h 0.74*.
For O=C1NC(=Nc2cccnc2)S/C1=C\c1ccc(F)cc1 the results were HCV NS3h FP -3 and Cy5 interf NS3h 1.
COc1ccc(C(=O)CSc2nc3ccc([N+](=O)[O-])cc3[nH]2)cc1 was read as HCV NS3h FP -4 and Cy5 interf NS3h 0.66*.
Screening O=C1CSC2(N1)C1CC3CC(C1)CC2C3 (stereo not given) returned HCV NS3h FP -1 and Cy5 interf NS3h 1.2*.
`Cc1ccc(N2C(=O)CC(N3CCOCC3)C2=O)cc1` (stereo not given) gave HCV NS3h FP 1 and Cy5 interf NS3h 1.
For CCOC(=O)c1ccc(NC(=O)c2ccc(C(=O)Nc3ccc(C(=O)OCC)cc3)cc2)cc1 the results were HCV NS3h FP 4 and Cy5 interf NS3h 1.1.
For Clc1ccccc1Cc1noc(-c2ccc(Br)cc2)n1 the results were HCV NS3h FP -2 and Cy5 interf NS3h 1.1.
NS(=O)(=O)c1ccc(NC(=O)c2ccc(Oc3ccccc3)cc2)cc1 was read as HCV NS3h FP 1 and Cy5 interf NS3h 1.2*.
`CCOC(=O)Nc1sc(C)c(CC)c1C(=O)OC` gave HCV NS3h FP 4 and Cy5 interf NS3h 0.87.
Screening Nc1ccc(S(=O)(=O)N2CCCCCC2)cc1 returned HCV NS3h FP 2 and Cy5 interf NS3h 0.75*.
Screening Cc1nc2cc(-c3ccccc3Cl)[nH]n2c(=O)c1Cl returned HCV NS3h FP 12 and Cy5 interf NS3h 1.1.
Cc1cccc(NC(=O)CC2S/C(=N/N=C3/CCCc4ccccc43)NC2=O)c1C (stereo not given) was read as HCV NS3h FP -12 and Cy5 interf NS3h 1.2.
`CCCc1ccc(-c2nc(Cc3c(F)cccc3Cl)no2)cc1` gave HCV NS3h FP 7 and Cy5 interf NS3h 1.1.
`Cc1cc2nc(SCc3ccc(Cl)cc3)nc(C)c2cc1C` gave HCV NS3h FP 0 and Cy5 interf NS3h 1.
`O=C(NC(=S)Nc1ccc(Cl)c(-c2nc3ccccc3o2)c1)c1ccco1` gave HCV NS3h FP 11 and Cy5 interf NS3h 1.2*.
`Cc1ccc(N2C(=O)CC(NC3CCN(Cc4ccccc4)CC3)C2=O)cc1` (stereo not given) gave HCV NS3h FP 10 and Cy5 interf NS3h 1.3*.
For COc1cc(/C=C2/C(=O)NN(c3ccc(C)c(C)c3)C2=O)cc([N+](=O)[O-])c1O the results were HCV NS3h FP 10 and Cy5 interf NS3h 0.72*.
Screening Cc1cccc(CC2CC(=O)N(c3ccc(/C=C/C(=O)O)cc3)C2=O)c1 (stereo not given) returned HCV NS3h FP -5 and Cy5 interf NS3h 1.
For CCOc1cc(OCC)cc(C(=O)Nc2ccc(N3CCOCC3)c(Cl)c2)c1 the results were HCV NS3h FP 7 and Cy5 interf NS3h 0.98.
Screening COc1ccccc1C(=O)Nc1cc(C)cc(C)c1 returned HCV NS3h FP 15 and Cy5 interf NS3h 0.68*.
For COc1ccc(NC(=O)c2ccc(NC(=O)C(C)(C)C)cc2)cc1 the results were HCV NS3h FP 9 and Cy5 interf NS3h 1.
`COc1cc(C=C2C(=O)NC(=O)NC2=O)cc(I)c1OCc1ccc(Cl)cc1` gave HCV NS3h FP 28 and Cy5 interf NS3h 0.82.
`O=C(Nc1ccc(NC(=O)c2ccc(-c3ccc([N+](=O)[O-])cc3)o2)cc1)c1ccco1` gave HCV NS3h FP -40 and Cy5 interf NS3h 0.67*.
Screening COc1ccc(S(=O)(=O)N2CCN(Cc3cccc(OC)c3)CC2)cc1 returned HCV NS3h FP 12 and Cy5 interf NS3h 0.94.
`O=C(COc1cccc2ccccc12)NCc1cccnc1` gave HCV NS3h FP 17 and Cy5 interf NS3h 0.74*.
Screening COC(C)(C)CNS(=O)(=O)c1ccc(C)cc1 returned HCV NS3h FP 9 and Cy5 interf NS3h 0.74*.
Cc1cc(C)nc(N=C(N)Nc2ccc(Cl)cc2C(=O)c2ccccc2)n1 was read as HCV NS3h FP 1 and Cy5 interf NS3h 0.79*.
Screening O=C(/C=C/c1ccccc1)NC(=S)Nc1cccc(-c2nc3ncccc3o2)c1 returned HCV NS3h FP -12 and Cy5 interf NS3h 1.
COC(=O)c1cccc(-c2ccc(/C=C3/C(=O)NN(c4cccc(Cl)c4)C3=O)o2)c1 was read as HCV NS3h FP 12 and Cy5 interf NS3h 0.77*.
`COc1ccc(C2CC(C(F)(F)F)n3nc(C(=O)NCc4cccs4)cc3N2)cc1OC` (stereo not given) gave HCV NS3h FP -3 and Cy5 interf NS3h 0.91.
`COc1ccc(S(=O)(=O)N(CC(=O)Nc2ccc(Br)cc2)c2ccc(C)cc2)cc1OC` gave HCV NS3h FP 17 and Cy5 interf NS3h 0.68*.
COC(=NS(=O)(=O)c1ccc(Cl)cc1)c1ccccc1 was read as HCV NS3h FP 4 and Cy5 interf NS3h 1.
`O=C1NC(=S)NC(=O)C1=Cc1ccc(O)c(Cl)c1` gave HCV NS3h FP 45* and Cy5 interf NS3h 1.
For Cc1ccc(OCC(=O)Nc2ccc([N+](=O)[O-])cc2)c(C)c1 the results were HCV NS3h FP -1 and Cy5 interf NS3h 0.97.

Screening results from PubChem.
